Rows were chosen to be rich in hits. Some 1.2% of all compounds tested hit in one or more screens of this group.
TRPV1 potentiator: human TRPV1 potentiation; TRPV1-expressing cells, Fluo-8 calcium influx, capsaicin EC20 potentiation; potentiation, % at 8.33 µM; AID 540277; 320,000 tested, 0.02% active; in the data active = potentiation above about 80%; inconclusive = between about 30% and that limit; note: 0% is about no effect
Target sequence (Q8NER1 whole entry, looked up): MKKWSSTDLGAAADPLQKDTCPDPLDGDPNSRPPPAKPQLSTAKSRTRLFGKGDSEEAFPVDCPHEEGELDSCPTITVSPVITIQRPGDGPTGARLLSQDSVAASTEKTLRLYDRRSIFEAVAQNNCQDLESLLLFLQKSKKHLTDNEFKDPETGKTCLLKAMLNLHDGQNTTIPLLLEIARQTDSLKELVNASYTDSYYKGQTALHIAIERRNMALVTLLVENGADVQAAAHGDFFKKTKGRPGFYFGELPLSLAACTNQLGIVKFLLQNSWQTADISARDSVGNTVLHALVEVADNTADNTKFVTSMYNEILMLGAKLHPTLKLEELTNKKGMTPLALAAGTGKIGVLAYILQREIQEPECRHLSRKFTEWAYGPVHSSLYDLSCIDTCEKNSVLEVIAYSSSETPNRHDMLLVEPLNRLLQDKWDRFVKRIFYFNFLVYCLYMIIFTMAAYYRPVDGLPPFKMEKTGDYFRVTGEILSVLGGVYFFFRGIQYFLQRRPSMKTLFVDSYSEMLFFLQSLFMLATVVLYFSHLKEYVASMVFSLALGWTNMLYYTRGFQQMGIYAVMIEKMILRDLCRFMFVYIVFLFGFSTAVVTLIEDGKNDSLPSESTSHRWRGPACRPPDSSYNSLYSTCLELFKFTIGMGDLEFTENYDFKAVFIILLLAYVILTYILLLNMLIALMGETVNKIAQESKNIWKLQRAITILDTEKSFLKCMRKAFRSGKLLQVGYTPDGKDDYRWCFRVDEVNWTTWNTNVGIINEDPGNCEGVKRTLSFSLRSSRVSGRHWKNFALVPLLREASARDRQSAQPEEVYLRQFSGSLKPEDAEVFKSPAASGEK
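TRPV1-expressing cells were cultured overnight at 35.5C and loaded with Fluo-8 calcium dye for 40 to 90 min at room temperature. After a 10 s baseline, compound was added and calcium influx was read kinetically for 3 min (ex 480/em 520 nm).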
hERG WT inh: inhibitors of human wildtype KCNH2 potassium channel; Q12809; U2OS, BacMam KCNH2, thallium flux FluxOr; active compounds read low; activity change, % at 1.84 µM; 340,000 tested, 0.37% active; AID 720551;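 active = maximum activity change below -70%; inconclusive = maximum activity change between -70% and -50%; inactive = maximum activity change above -50%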; note: % is set by controls: 0 for no effect and ±100 for the full control effect
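U2OS cells were transduced with wild-type KCNH2 virus (2.03 x 10^8 / mL) for 4 h at room temperature, then cultured overnight at 37 C. Thallium flux was read with FluxOr dye. Rate constants were normalized to DMSO controls.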
KCNH2 3.1 inh: blocks the human KCNH2 3.1 channel isoform; AID 720553; U2OS KCNH2 3.1, thallium flux FluxOr; active compounds read low; activity change, % (tested at about 1.8 µM); 340,000 tested, 0.95% active;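 active = maximum activity change below -70%; inconclusive = maximum activity change from -70% to -50%; inactive = maximum activity change above -50%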;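 note: thallium influx rate constant from kinetic fluorescence after stimulation buffer; % is set by controls: 0 for no effect and ±100 for the full control effect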
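Normalized rate constant (relative to positive and negative DMSO controls) derived from a 2 min kinetic fluorescence read after stimulation; U2OS cells expressing the 3.1 isoform via virus at 1.77 x 10^8 /mL.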
TRPV1 agonist: agonists of human vanilloid receptor 1 (TRPV1); TRPV1-expressing cells, Fluo-8 calcium influx, agonist mode; AID 540275; 320,000 tested, 0.19% active; activation, % at 8.33 µM; in the data active = activation above about 80%; inconclusive = between about 30% and that limit; note: 0% is about no effect
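TRPV1-expressing cells were cultured overnight at 35.5C and loaded with Fluo-8 calcium dye for 40 to 90 min at room temperature. After a 10 s baseline, compound was added and calcium influx was read kinetically for 3 min (ex 480/em 520 nm).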
Starred values were filed as active, the others as inactive; i = inactive; u = inconclusive; x = not tested or not shown; ! = a repeat was not active.

SMILES	TRPV1 potentiator	hERG WT inh	KCNH2 3.1 inh	TRPV1 agonist
COC(=O)[C@H](CC(C)C)NC(=O)N1CCCCC1	-14	0	-126*	-1
Cc1ccc(C(=O)N/C(=C\c2ccc([N+](=O)[O-])cc2)C(=O)NCCc2ccccc2)cc1	4	-20	-96*	-2
O=C(CCCOC(=O)c1ccc(O)cc1O)c1ccc(Br)cc1	7	-8	-5	-1
CCc1cccc2c(C(=O)CSc3nnc(C4CC4)o3)c[nH]c12	0	-6	-14	6
CCOC(=O)C1(CCOc2ccccc2)CCN(Cc2ccc(C)o2)CC1	-18	12	-10	12
CC(=O)Nc1ccc(SC[C@H](Cc2ccccc2)N2CC[C@@H](C(C)(C)C)CCC2=O)cc1	16	-13	-97*	u
CCN(CC(=O)Nc1cccc(C(C)=O)c1)S(=O)(=O)c1ccc(C)cc1	0	-1	-14	u
Cc1cc(/C=C2\Cc3ccccc3C2=O)c(C)n1-c1ccccc1	-1	3	0	86*
Cc1ccc(CN2CCC(C(=O)c3ccc(F)cc3)CC2)cc1	x	6	-75*	x
Cc1ccc(N(CC(O)CN2CCCCC2)S(=O)(=O)c2ccc(C)cc2)cc1 (stereo unspecified)	-23	-7	-99*	0
COCCOC(=O)C(C#N)c1nc2ccccc2nc1N1CCN(Cc2ccccc2)CC1 (stereo unspecified)	23	-11	-88*	15
Cc1ccc(S(=O)(=O)CC2CSc3nnc(C)c(=O)n32)cc1 (stereo unspecified)	8	-5	-93*	1
O=C(Nc1ccncc1)c1ccc(Br)cc1	-28	-14	7	113*
Cn1cnc(C(=O)NCc2ccc(CNC(=O)OC(C)(C)C)cc2)c1C(=O)NCc1ccc(CNC(=O)OC(C)(C)C)cc1	x	-3	-115*	x
C(=N\n1cnnc1)/c1cccs1	-5	12	-86*	1
COc1cc(C=Cc2nnc3c4ccccc4cnn23)cc(OC)c1OC	x	-6	-5	x
C[C@@H]1CN([C@H](C)CO)C(=O)CCCn2nncc2CO[C@@H]1CN(C)C(=O)Nc1cccc2ccccc12	x	-77*	11	x
COc1ccc(NC(=O)NCCCN2CCc3ccccc3C2)cc1	-23	33	-5	u
CCN1CCN(Cc2ccc(NC(=O)c3cc(NC(=O)C(=O)c4c[nH]c5ccccc45)cc(OC)c3)cc2C(F)(F)F)CC1	u	18	-9	0
COc1ccc(NC(=O)CN2c3cccc4cccc(c34)S2(=O)=O)cc1OC	x	-16	0	x
CCC(C)c1ccc(NC(=O)NCCN2CCCCC2)cc1 (stereo unspecified)	-1	9	-94*	-6
CCOC(=O)c1c(NC(=O)COc2cccc3c2CCN(C)C3=O)sc2c1CCC2	-3	1	-4	13
N#CC(C#N)=C1C=C2C=C(N3CCCCCC3)CCC2CC1 (stereo unspecified)	-6	x	-45	93*
CC(C)Cc1nc(N2CCN(C(=O)C(C)C)CC2)c(C#N)c2c1CCC2	0	1	2	-1
COc1cc2c(cc1OC)C(c1ccc(Cl)cc1)CC(=O)N2 (stereo unspecified)	u	-14	-5	10
SMILES	TRPV1 potentiator	hERG WT inh	KCNH2 3.1 inh	TRPV1 agonist
C=CCn1c(SCc2c(Cl)cccc2Cl)nnc1-c1cccnc1	-7	3	-120*	5
CCCC(C)c1nnc(NC(=O)C2CC(=O)N(CCc3ccc(F)cc3)C2)s1 (stereo unspecified)	6	2	-7	1
COc1ccc(CN2CCN(Cc3c[nH]c4ccccc34)CC2)cc1	-4	32	-39	-1
CCN1CCN(Cc2ccc(NC(=O)c3ccc(C)c(NC(=O)C(=O)c4c[nH]c5ccccc45)c3)cc2C(F)(F)F)CC1	4	-132*!	0	-2
O=C(O)C(C=C(Cl)Cl)N1CCOCC1 (stereo unspecified)	x	-8	12	x
COc1ccc(CNC(=O)[C@@H](NC(=O)C2CCN(S(=O)(=O)c3ccc(C)cc3)CC2)C(C)C)cc1OC	9	-12	-74*	-1
O=C(CN1CCN(S(=O)(=O)c2ccc(Br)cc2)CC1)Nc1ccc(F)cc1	-8	6	-49	0
Cc1ccc(NC(=O)CN2C(=O)S/C(=C\c3cc(C)n(C)c3C)C2=O)cc1	13	-1	-93*	2
CCC(=O)c1ccc(OCc2cn(CC(=O)c3ccc(O)cc3)nn2)cc1	x	-7	14	x
CC1(C)CC(=O)C2=C(C1)O[C@@]1(CCCCN3C(=O)c4ccccc4C3=O)Cc3ccccc3C2O1	i	x	x	i
COc1ccccc1NC(=O)C(C)OC(=O)CSCC(=O)Nc1ccc(C)cc1C (stereo unspecified)	-1	-8	-74*	0
COc1cc(C(=O)NCCC(=O)NCc2cccs2)cc(OC)c1OC	x	-1	-18	x
COc1ccc(C2=NS(=O)(=O)N(C)C(C(=O)N3CCC(C)CC3)=C2)cc1	11	1	-113*	14
CO/N=C/c1ccc(N2CCN(C(=O)c3ccc(Cl)cc3Cl)CC2)c([N+](=O)[O-])c1	-1	-12	-109*	0
COc1ccc(NC(=O)c2sc3ncnc(N4CCN(c5ccccn5)CC4)c3c2C)cc1Cl	9	-118*	-114*	0
Cc1ccc(S(=O)(=O)Nc2cccc(C(=O)NC3CCN(Cc4ccccc4)CC3)c2)cc1F	-7	-39	-80*	25
Nc1nn(-c2ccccc2)nc1C(=O)OCc1ccccc1	-9	-1	-9	9
CCC(=O)c1ccc(N2CCN(C(=O)Cc3ccccc3)CC2)c(F)c1	-26	-3	2	27
O=[N+]([O-])c1ccc(OCC(O)CN(C2CCCCC2)C2CCCCC2)cc1 (stereo unspecified)	-8	-70*	-106*	2
CC(C)C(=O)C1=Cc2cc([N+](=O)[O-])ccc2OC1N1CCOCC1 (stereo unspecified)	-6	-12	18	2
O=C1c2ccccc2C(=O)N1OCc1ccccc1[N+](=O)[O-]	13	-8	5	11
CCOc1ccc(NC(=O)CN2CCN(CC(=O)Nc3ccc(C(=O)OC)cc3)CC2)cc1	u	u	-83*	2
CCN(CC)c1ccc(S(=O)(=O)N2CCOCC2)cc1NC(=O)CSc1nncn1C	-3	-19	-5	-2
CCN1N=C(c2ccccc2)Cn2c1nc1ccccc12	-14	-18	x	90*
Cc1ccc(-n2nc3c(=O)n(CCCC(=O)N4CCC(C)CC4)nc(C)c3c2C)cc1	14	-4	-4	-2
SMILES	TRPV1 potentiator	hERG WT inh	KCNH2 3.1 inh	TRPV1 agonist
CCN(CC)c1ccc(Nc2nc(Cl)ncc2Br)cc1	-6	3	21	2
CC1CCN(CCc2nc3cc(NC(=O)COc4ccc(Cl)cc4)ccc3n2C)CC1	3	11	-96*	7
CCc1ccc(NC(=O)COC(=O)CCc2nc3cc(S(=O)(=O)N(CC)CC)ccc3n2C)cc1	7	-3	-43	-2
c1ccc(COc2ncnc3c2ncn3CCCN2CCN(Cc3cccc4ccccc34)CC2)cc1	x	7	u	x
O=C(CSc1nc2ccccc2c(=O)n1CC1CCCO1)Nc1ccccc1Cl (stereo unspecified)	3	2	-2	16
O=C1C2C(C(=O)N1/N=C/c1ccc([N+](=O)[O-])o1)C1C=CC2C12CC2 (stereo unspecified)	-3	4	0	5
CCOC(=O)C1(CC2CC2)CCN(Cc2ccc(OC)cc2F)CC1	-14	17	-108*	2
COc1ccc(CNC(=O)CCC(=O)c2ccc(F)cc2)cc1OC	x	6	0	x
CCc1ccc(NC(=O)C(=O)NCCN2CCN(C(=O)c3ccc(OC)cc3)CC2)cc1	x	31	-97*	x

Source: PubChem BioAssay (National Center for Advancing Translational Sciences (NCATS))
